Compound activity as filed in PubChem.
Pf apPOL block: Pf-apPOL inhibitors, biochemical, fluorescence; Plasmodium falciparum apicoplast DNA polymerase (apPOL); Recombinant Pf-apPOL, molecular beacon fluorescence, 1.5 h; inhibition, % at 10 µM; 210,000 compounds, 0.25% hits
mHTT CaM bind: mutant huntingtin-calmodulin interaction inhibitors – biochemical, AlphaScreen, primary screen; 190,000 compounds, 3.6% hits; AID 1671202, 2021; P42858; AlphaScreen His-mHTT/GST-CaM binding, luminescence; inhibition, % at 15 µM
Of the large screens only hits and unclear results are named; the others gave an inactive call. This is a sample that favours compounds with a hit; in the whole collection about 3.5% have one here. Cut-off read from the data, not from the text of the source: active = inhibition above about 50%; inactive = the rest.

O=C(COc1cccc2ccc(N3CCOCC3)nc12)NCC1CCCO1 (centres undefined)	none
COc1ccc(C=C2Oc3c(ccc(O)c3CN3CCCC(C)C3)C2=O)c(OC)c1OC (centres undefined)	none
O=C(C=Cc1ccc2c(c1)OCCCO2)c1cc([N+](=O)[O-])ccc1O	none
CCCOc1ccc(C=Nc2ccc(S(=O)(=O)Nc3ccccn3)cc2)cc1	none
Cc1nc2c(C(=O)NCCc3ccccc3)cnn2c(C)c1Cc1ccc(Cl)cc1	none
O=[N+]([O-])c1cccc(C=Nc2cccc(O)c2)c1O	mHTT CaM bind 74
Clc1ccc(CN2CCc3nc(Nc4ccc5c(c4)OCO5)ncc3C2)cc1	none
COc1ccc(-c2nc3ccccn3c2NC(=O)C2CCCCC2)cc1OC	mHTT CaM bind 59
O=Nc1ccc(NOC(=O)/C=C/c2ccccc2)cc1	mHTT CaM bind 73.0
COc1ccc(NC(=O)C2CCCN(C(=O)c3cc(C)cc(C)c3)C2)c(OC)c1 (centres undefined)	none
O=C(Nc1nnc(C2CC(=O)N(c3ccc(F)cc3)C2)o1)c1ccc(F)cc1 (centres undefined)	none
N=C1S/C(=C\c2ccc(-c3ccc4c(c3)COC4=O)o2)C(=O)N1c1nccs1	none
CCCN1CCC(=O)N([C@H](COc2ccccc2)Cc2ccccc2)CC1	none
O=C1NC(c2cccc(F)c2)Nc2sc3c(c21)CCC3 (centres undefined)	none
N#C/C(=C\c1ccc(-c2ccc3c(c2)C(=O)NC3=O)o1)c1nc2ncc(Br)cc2[nH]1	mHTT CaM bind 73
O=C(CC(=O)c1ccccc1Cl)c1ccccc1O	mHTT CaM bind 50
Cn1c2c(c3ccccc31)CN(C(=O)c1cccs1)CC2	mHTT CaM bind 100.0
Cc1ccccc1NC(=O)C1CC(=O)N(CCc2c[nH]c3ccc(Cl)cc23)C1 (centres undefined)	mHTT CaM bind 56.1
COc1ccc(C(CCN2CCN(c3ccccc3)CC2)c2c(O)cc(OC)cc2OC)cc1 (centres undefined)	mHTT CaM bind 72
C#CC1(O)CCC2C3CCc4cc(O)ccc4C3CCC21C (centres undefined)	none
COc1cccc(C2CC(c3ccc(C)c(C)c3)=NC3(CCN(C(C)=O)CC3)N2)c1O (centres undefined)	none
Cc1cc(C)c2c(NC(=O)c3ccc(Cl)cc3)noc2n1	none
O=C(Cn1cccc1)N1CCC(c2nnc(-c3ccco3)s2)CC1	none
COc1ccc(OC)c(CNc2sc3c(c2C(=O)Nc2ccccc2OC)CCC3)c1	mHTT CaM bind 82
CC(=O)N1CCC2(CC1)N=C(c1ccc(F)cc1)CC(c1cc(Cl)ccc1O)N2 (centres undefined)	none
COc1cccc(C2C=C(c3cccc(Br)c3)Nc3nnnn32)c1OC (centres undefined)	mHTT CaM bind 65
COc1cccc(C(=O)Nc2cccc3cccnc23)c1	none
CC(=O)Nc1ccc2c(c1)CCC2	none (no result: mHTT CaM bind)
O=C(c1cccc(Br)c1)N1CCC(n2c(-c3ccoc3)nc3cccnc32)C1 (centres undefined)	mHTT CaM bind 55
O=C(c1ccc(F)cc1)N1CCCC2(CC(c3cccnc3)=CO2)C1 (centres undefined)	none
Cc1ccccc1CSc1nc2c(cnn2-c2ccccc2)c(=O)[nH]1	none
COc1cccc2c1OC1(CCCCC1)N1N=C(c3ccc(C)o3)CC21 (centres undefined)	mHTT CaM bind 80.0
CC1=NN(c2ccc(Br)cc2)C(=O)/C1=C/c1ccc(-c2ccc3c(c2)C(=O)NC3=O)o1	none
COc1ccc(CC(=O)Nc2ccc3ncnc(N4CCCCC4)c3c2)cc1Cl	mHTT CaM bind 55
Cc1ccc(CNC(=O)C2CCCN(C(=O)c3cccc(C(F)(F)F)c3)C2)cc1 (centres undefined)	none
Cn1c2c(c(=O)[nH]c1=O)C(c1ccc(O)cc1)C1=C(N2)c2ccccc2C1=O (centres undefined)	none
O=C(CC1C(=O)NCCN1C(=S)NC(=O)c1cccc([N+](=O)[O-])c1)OCC1CCCO1 (centres undefined)	none
O=S(=O)(c1cccnc1)N1CCCn2nc(-c3ccc(F)cc3)cc2C1	none
COc1ccc(-c2nc3ccc(C)cn3c2NC(C)=O)cc1OC	none
Cc1ccn2c(NC(=O)C(C)C)c(-c3cccc(F)c3)nc2c1	none
Cc1nc(-c2cccs2)sc1C(=O)NNC(=O)c1ccc(Cl)cc1	none (no result: mHTT CaM bind)
Cc1sc2ccn(Cc3ccc(F)cc3)c(=O)c2c1C(=O)N1CCOCC1	none
O=C1c2ccccc2C(=O)N1Cn1cc(-c2cccc(C(F)(F)F)c2)nn1	none
Cc1[nH]nc2nc(SCC(=O)NCc3ccco3)n(-c3cccc(Cl)c3)c(=N)c12	mHTT CaM bind 50
Cc1cc(Br)c2c3c(c(N)c(=O)[nH]c13)-c1ccccc1C2=O	none
Cc1ccc(CC(=O)Nc2nnc(C3CC(=O)N(c4ccc(F)cc4)C3)o2)cc1 (centres undefined)	none
Cc1nc2c(C(=O)NCCc3ccc(Cl)cc3)cnn2c(C)c1Cc1ccccc1	mHTT CaM bind 53
COc1cc(C)c(S(=O)(=O)Nc2ccccn2)cc1C	none
CCc1nc2c(NC(=O)c3cc(F)cc(F)c3)cccn2n1	none
Cc1ccc(Cl)cc1N1CCN(c2ncnc3c2nc2n3CCCCC2)CC1	mHTT CaM bind 99
CCc1ccccc1NC(=O)C1(C)Oc2cccnc2NC1=O (centres undefined)	none
COC(=O)c1ccc2occ(-c3oc4ccc(C(=O)OC)cc4c3O)c2c1	mHTT CaM bind 100
Cc1ccccc1C1CCCN1C(=O)c1cc(C(F)(F)F)nn1C (centres undefined)	none
O=C(c1ccccc1Cl)N1CCCN(C2CCN(Cc3ccc(F)cc3)C2=O)CC1 (centres undefined)	mHTT CaM bind 57.5
CC1CCC(NC(=O)C2c3ccccc3C(=O)N2Cc2ccc(F)cc2)CC1 (centres undefined)	mHTT CaM bind 52
COc1ccc2nc(NC(=O)C3CC(=O)N(c4cccc(NC(C)=O)c4)C3)sc2c1 (centres undefined)	none
COc1ccc(C=C2Oc3cc(OC(=O)N4CCOCC4)ccc3C2=O)cc1OC	none
COc1ccc(NC(=O)N2CCCC2c2ccccc2Cl)c(OC)c1 (centres undefined)	none
CC1CCN(CC2CCN(S(=O)(=O)Cc3ccccc3)CC2)CC1	none
O=C(CSc1cn(Cc2ccc(F)cc2)c2ccccc12)N1CCOCC1	none
Cc1c(NC(=O)c2ncn[nH]2)cccc1-c1nc2cc(Cl)ccc2o1	mHTT CaM bind 53
O=C(NCCc1ccsc1)C1CC(=O)N(c2ccc(F)cc2)C1 (centres undefined)	none
CC1C(=O)N(Cc2cn(CC3CCCCC3)nn2)CCS(=O)(=O)N1Cc1ccc(-c2ccccc2)cc1 (centres undefined)	mHTT CaM bind 72.8
N#CC1=C(N)Oc2n[nH]c(-c3ccccc3)c2C1c1cccc([N+](=O)[O-])c1 (centres undefined)	none
COc1ccccc1C(=O)N1CCc2c(c(C(=O)NCc3ccccc3)nn2C)C1	none
CCCc1ccc(Oc2c(C(F)(F)F)oc3c(C)c(OC)ccc3c2=O)cc1	none
Cc1ccc(S(=O)(=O)N2CCC(=O)N([C@H](COCc3cccc(Cl)c3)C(C)C)CC2)cc1	none
CNC(=O)c1c(NC(=O)c2ccc([N+](=O)[O-])o2)sc2c1CCC2	none
COCCC(=O)N1CCCC2(C1)Nc1ccccc1NC2=NC1CCCC1 (centres undefined)	none
COc1ccccc1NC(=O)c1cc2c(n1C)CCN(Cc1cccc(C)c1)C2	mHTT CaM bind 63
O=C(C(c1ccccc1)c1ccccc1)N1CCN(c2ccc(F)cc2)CC1	mHTT CaM bind 64
CCOC(=O)N1CCc2nn(CC(=O)Nc3ccc(OC)cc3OC)c(=O)cc2C1	none
Cc1nnc(NC(=O)CSc2nc3c(c(=O)n2-c2ccccc2)SCC3)s1	none
Cc1ccc(C)c(S(=O)(=O)Nc2ccc3oc(=O)sc3c2)c1	Pf apPOL block 73
CCOCCSC1=C(C#N)C(c2ccccc2)C(C(C)=O)=C(C)N1 (centres undefined)	none
CC1=NN(c2cccc(Cl)c2)C(=O)/C1=C/c1ccc(-c2ccc(C(=O)O)c(Cl)c2)o1	mHTT CaM bind 52
CN1CCN(C(=O)c2nn3c(C(F)(F)F)cc(-c4ccc(Cl)cc4)nc3c2Cl)CC1	none
